According to the supplement of paper PMC4466140:

What was measured:
Test in all cases: SPOT peptide array binding signal intensity (averaged, normalized) (arbitrary units (background-subtracted, floor 0; scale differs between SH3 domains)); higher = stronger binding of the SH3 domain to the peptide
[1] = biological target: CaNbp2
Summary of the method: (§1)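 Detection of bound protein relied on anti-GST antibody, an HRP anti-mouse secondary and luminol, with imaging and quantification in Genespotter. The bound protein was GST-fused SH3 domains from four yeast species, incubated at 10 μg/ml overnight at 4°C in TBS-based blocking buffer on cellulose membranes carrying synthetic 15-mer peptides with cysteines replaced by serines. Binding signal is normalized, background-subtracted spot intensity averaged over replicates, in arbitrary units that differ between domains.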

[2] = biological target: CaRvs167
Summary of the method: as §1

[3] = biological target: CaRvs167-3
Summary of the method: as §1

[4] = biological target: CaSho1
Summary of the method: as §1

[5] = biological target: CaSla1-D1-D2
Summary of the method: as §1

[6] = biological target: CaSla1-D3
Summary of the method: as §1

[7] = biological target: ScAbp1
Summary of the method: as §1

[8] = biological target: ScBbc1
Summary of the method: as §1

[9] = biological target: ScBem1-D1
Summary of the method: as §1

[10] = biological target: ScBzz1-D1
Summary of the method: as §1

[11] = biological target: ScBzz1-D2
Summary of the method: as §1

[12] = biological target: ScCyk3
Summary of the method: as §1

[13] = biological target: ScFus1
Summary of the method: as §1

[14] = biological target: ScHof1
Summary of the method: as §1

[15] = biological target: ScHse1
Summary of the method: as §1

[16] = biological target: ScLsb1
Summary of the method: as §1

[17] = biological target: ScLsb2
Summary of the method: as §1

[18] = biological target: ScLsb3
Summary of the method: as §1

[19] = biological target: ScLsb4
Summary of the method: as §1

[20] = biological target: ScMyo3
Summary of the method: as §1

[21] = biological target: ScMyo5
Summary of the method: as §1

[22] = biological target: ScNbp2
Summary of the method: as §1

[23] = biological target: ScPex13
Summary of the method: as §1

[24] = biological target: ScRvs167
Summary of the method: as §1

[25] = biological target: ScSho1
Summary of the method: as §1

[26] = biological target: ScSla1-D1-D2
Summary of the method: as §1

[27] = biological target: ScSla1-D3
Summary of the method: as §1

[28] = biological target: SpAbp1-D1
Summary of the method: as §1

[29] = biological target: SpBbc1
Summary of the method: as §1

[30] = biological target: SpBzz1-D1
Summary of the method: as §1

[31] = biological target: SpBzz1-D2
Summary of the method: as §1

[32] = biological target: SpCyk3
Summary of the method: as §1

[33] = biological target: SpHof1
Summary of the method: as §1

[34] = biological target: SpHof1-2
Summary of the method: as §1

[35] = biological target: SpHof1-3
Summary of the method: as §1

[36] = biological target: SpHse1
Summary of the method: as §1

[37] = biological target: SpLsb1
Summary of the method: as §1

[38] = biological target: SpLsb4
Summary of the method: as §1

[39] = biological target: SpMyo1
Summary of the method: as §1

[40] = biological target: SpNbp2
Summary of the method: as §1

[41] = biological target: SpPex13
Summary of the method: as §1

[42] = biological target: SpRvs167
Summary of the method: as §1

[43] = biological target: SpSla1-D1-D2
Summary of the method: as §1

[44] = biological target: SpSla1-D3
Summary of the method: as §1

[45] = biological target: AgAbp1
Summary of the method: as §1

[46] = biological target: AgBbc1
Summary of the method: as §1

[47] = biological target: AgBem1-D1
Summary of the method: as §1

[48] = biological target: AgBzz1-D1
Summary of the method: as §1

[49] = biological target: AgBzz1-D2
Summary of the method: as §1

[50] = biological target: AgCyk3
Summary of the method: as §1

[51] = biological target: AgFus1
Summary of the method: as §1

[52] = biological target: AgHof1
Summary of the method: as §1

[53] = biological target: AgHse1
Summary of the method: as §1

[54] = biological target: AgLsb1
Summary of the method: as §1

[55] = biological target: AgLsb4
Summary of the method: as §1

[56] = biological target: AgMyo5
Summary of the method: as §1

[57] = biological target: AgNbp2
Summary of the method: as §1

[58] = biological target: AgRvs167
Summary of the method: as §1

[59] = biological target: AgSho1
Summary of the method: as §1

[60] = biological target: AgSla1-D1-D2
Summary of the method: as §1

[61] = biological target: AgSla1-D3
Summary of the method: as §1

[62] = biological target: CaAbp1-D1
Summary of the method: as §1

[63] = biological target: CaAbp1-D2
Summary of the method: as §1

[64] = biological target: CaBbc1
Summary of the method: as §1

[65] = biological target: CaBem1-D1
Summary of the method: as §1

[66] = biological target: CaBzz1-D1
Summary of the method: as §1

[67] = biological target: CaBzz1-D2
Summary of the method: as §1

[68] = biological target: CaCyk3
Summary of the method: as §1

[69] = biological target: CaFus1
Summary of the method: as §1

[70] = biological target: CaHof1
Summary of the method: as §1

[71] = biological target: CaHse1
Summary of the method: as §1

[72] = biological target: CaLsb1
Summary of the method: as §1

[73] = biological target: CaLsb4
Summary of the method: as §1

[74] = biological target: CaMyo5
Summary of the method: as §1

B1: unnamed (peptide)
chain: NTMKKRPAPPSLPSL
[1]
  SPOT peptide array binding signal intensity: 1280
[2]
  SPOT peptide array binding signal intensity: 89
[3]
  SPOT peptide array binding signal intensity: 1.25
[4]
  SPOT peptide array binding signal intensity: 1700
[5]
  SPOT peptide array binding signal intensity: 648
[6]
  SPOT peptide array binding signal intensity: 246
[7]
  SPOT peptide array binding signal intensity: 30
[8]
  SPOT peptide array binding signal intensity: 4.5
[9]
  SPOT peptide array binding signal intensity: 1
[10]
  SPOT peptide array binding signal intensity: 134
[11]
  SPOT peptide array binding signal intensity: 59
[12]
  SPOT peptide array binding signal intensity: 11
[13]
  SPOT peptide array binding signal intensity: 457
[14]
  SPOT peptide array binding signal intensity: 19.5
[15]
  SPOT peptide array binding signal intensity: 1410
[16]
  SPOT peptide array binding signal intensity: 29.5
[17]
  SPOT peptide array binding signal intensity: ≤ 0
[18]
  SPOT peptide array binding signal intensity: 344
[19]
  SPOT peptide array binding signal intensity: 130
[20]
  SPOT peptide array binding signal intensity: 350
[21]
  SPOT peptide array binding signal intensity: 287
[22]
  SPOT peptide array binding signal intensity: 383
[23]
  SPOT peptide array binding signal intensity: 310
[24]
  SPOT peptide array binding signal intensity: 64.5
[25]
  SPOT peptide array binding signal intensity: 837
[26]
  SPOT peptide array binding signal intensity: 234
[27]
  SPOT peptide array binding signal intensity: 521
[28]
  SPOT peptide array binding signal intensity: 78.5
[29]
  SPOT peptide array binding signal intensity: 3
[30]
  SPOT peptide array binding signal intensity: 1170
[31]
  SPOT peptide array binding signal intensity: 257
[32]
  SPOT peptide array binding signal intensity: 2
[33]
  SPOT peptide array binding signal intensity: 144
[34]
  SPOT peptide array binding signal intensity: 41.8
[35]
  SPOT peptide array binding signal intensity: 227
[36]
  SPOT peptide array binding signal intensity: 602
[37]
  SPOT peptide array binding signal intensity: 12.2
[38]
  SPOT peptide array binding signal intensity: 788
[39]
  SPOT peptide array binding signal intensity: 196
[40]
  SPOT peptide array binding signal intensity: 308
[41]
  SPOT peptide array binding signal intensity: 55
[42]
  SPOT peptide array binding signal intensity: 110
[43]
  SPOT peptide array binding signal intensity: 15
[44]
  SPOT peptide array binding signal intensity: 156

B2: unnamed (peptide)
chain: GRSRLFPHSPLGRSS
[45]
  SPOT peptide array binding signal intensity: 93
[46]
  SPOT peptide array binding signal intensity: 13.8
[47]
  SPOT peptide array binding signal intensity: 88.5
[48]
  SPOT peptide array binding signal intensity: 26.5
[49]
  SPOT peptide array binding signal intensity: 0.5
[50]
  SPOT peptide array binding signal intensity: 0.5
[51]
  SPOT peptide array binding signal intensity: 454
[52]
  SPOT peptide array binding signal intensity: 14.5
[53]
  SPOT peptide array binding signal intensity: 716
[54]
  SPOT peptide array binding signal intensity: 0.75
[55]
  SPOT peptide array binding signal intensity: 39.5
[56]
  SPOT peptide array binding signal intensity: ≤ 0
[57]
  SPOT peptide array binding signal intensity: 177
[58]
  SPOT peptide array binding signal intensity: 3.42
[59]
  SPOT peptide array binding signal intensity: 52.8
[60]
  SPOT peptide array binding signal intensity: 26
[61]
  SPOT peptide array binding signal intensity: 11.2
[62]
  SPOT peptide array binding signal intensity: 491
[63]
  SPOT peptide array binding signal intensity: 410
[64]
  SPOT peptide array binding signal intensity: 105
[65]
  SPOT peptide array binding signal intensity: 35
[66]
  SPOT peptide array binding signal intensity: 53.5
[67]
  SPOT peptide array binding signal intensity: 39.2
[68]
  SPOT peptide array binding signal intensity: 3.5
[69]
  SPOT peptide array binding signal intensity: 1070
[70]
  SPOT peptide array binding signal intensity: 0.75
[71]
  SPOT peptide array binding signal intensity: 11.1
[72]
  SPOT peptide array binding signal intensity: 1
[73]
  SPOT peptide array binding signal intensity: ≤ 0
[74]
  SPOT peptide array binding signal intensity: ≤ 0
[1]
  SPOT peptide array binding signal intensity: 539
[2]
  SPOT peptide array binding signal intensity: 3.5
[3]
  SPOT peptide array binding signal intensity: 43.8
[4]
  SPOT peptide array binding signal intensity: 513
[5]
  SPOT peptide array binding signal intensity: 76.5
[6]
  SPOT peptide array binding signal intensity: ≤ 0
[7]
  SPOT peptide array binding signal intensity: 144
[8]
  SPOT peptide array binding signal intensity: ≤ 0
[9]
  SPOT peptide array binding signal intensity: 57.2
[10]
  SPOT peptide array binding signal intensity: 6.5
[11]
  SPOT peptide array binding signal intensity: 29.5
[12]
  SPOT peptide array binding signal intensity: 91.5
[13]
  SPOT peptide array binding signal intensity: 374
[14]
  SPOT peptide array binding signal intensity: ≤ 0
[15]
  SPOT peptide array binding signal intensity: 2660
[16]
  SPOT peptide array binding signal intensity: ≤ 0
[17]
  SPOT peptide array binding signal intensity: ≤ 0
[18]
  SPOT peptide array binding signal intensity: 212
[19]
  SPOT peptide array binding signal intensity: 1.5
[20]
  SPOT peptide array binding signal intensity: 0.25
[21]
  SPOT peptide array binding signal intensity: ≤ 0
[22]
  SPOT peptide array binding signal intensity: 294
[23]
  SPOT peptide array binding signal intensity: ≤ 0
[24]
  SPOT peptide array binding signal intensity: 12.3
[25]
  SPOT peptide array binding signal intensity: 1020
[26]
  SPOT peptide array binding signal intensity: 224
[27]
  SPOT peptide array binding signal intensity: 1.25
[28]
  SPOT peptide array binding signal intensity: 186
[29]
  SPOT peptide array binding signal intensity: 2
[30]
  SPOT peptide array binding signal intensity: 255
[31]
  SPOT peptide array binding signal intensity: 0.375
[32]
  SPOT peptide array binding signal intensity: ≤ 0
[33]
  SPOT peptide array binding signal intensity: 68.5
[34]
  SPOT peptide array binding signal intensity: 15
[35]
  SPOT peptide array binding signal intensity: 412
[36]
  SPOT peptide array binding signal intensity: 730
[37]
  SPOT peptide array binding signal intensity: 0.25
[38]
  SPOT peptide array binding signal intensity: ≤ 0
[39]
  SPOT peptide array binding signal intensity: ≤ 0
[40]
  SPOT peptide array binding signal intensity: 419
[41]
  SPOT peptide array binding signal intensity: 10.5
[42]
  SPOT peptide array binding signal intensity: 6.58
[43]
  SPOT peptide array binding signal intensity: 10
[44]
  SPOT peptide array binding signal intensity: 18.5
